# Measurements as given in the supplement of paper PMC8728848.
# The entries come from a sample that favours the strongest signals as a whole.
# B1: Apa (Mycobacterium tuberculosis), Rv1860 (protein)
# chain: MHQVDPNLTRRKGRLAALAIAAMASASLVTVAVPATANADPEPAPPVPTTAASPPSTAAAPPAPATPVAPPPPAAANTPNAQPGDPNAAPPPADPNAPPPPVIAPNAPQPVRIDNPVGGFSFALPAGWVESDAAHFDYGSALLSKTTGDPPFPGQPPPVANDTRIVLGRLDQKLYASAEATDSKAAARLGSDMGEFYMPYPGTRINQETVSLDANGVSGSASYYEVKFSDPSKPNGQIWTGVIGSPAANAPDAGPPQRWFVVWLGTANNPVDKGAAKALAESIRPLVAPPPAPAPAPAEPAPAPAPAGEVAPTPTTPTPQRTLPA
# Key:
# Assay in all cases: glycan array binding signal (z-score within array); higher = stronger binding
# Conditions in all cases: glycan notation: IUPAC condensed, linker removed
# [1] = target: Fuc(a1-2)Gal(b1-3)GalNAc(a1-3)[Fuc(a1-2)]Gal(b1-4)Glc
# Method in brief: (§1)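 Glycan array binding is given as a within-array Z-score, which can be read as non-binding when negative. The arrays, 3228 of them, came from the Consortium for Functional Glycomics database and were retained only where the protein sequence was available. Z-scores were averaged across arrays of the same protein sequence at different concentrations or buffers and across linkers.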
# [2] = target: Fuc(a1-2)Gal(b1-3)GalNAc(b1-3)Gal
# Method in brief: as §1
# Fuc(a1-2)Gal(b1-4)Glc6S = target: Fuc(a1-2)Gal(b1-4)Glc6S
# Method in brief: as §1
# [3] = target: Fuc(a1-2)Gal6S(b1-3)GlcNAc6S
# Method in brief: as §1
# [4] = target: Fuc(a1-2)Gal6S(b1-4)Glc6S
# Method in brief: as §1
# [5] = target: Fuc(a1-2)[Gal(a1-3)]Gal(b1-3)GlcNAc(b1-2)Man(a1-3)[Fuc(a1-2)[Gal(a1-3)]Gal(b1-3)GlcNAc(b1-2)Man(a1-6)]Man(b1-4)GlcNAc(b1-4)[Fuc(a1-6)]GlcNAc
# Method in brief: as §1
# [6] = target: Fuc(a1-2)[Gal(a1-3)]Gal(b1-4)[Fuc(a1-3)]Glc
# Method in brief: as §1
# [7] = target: Fuc(a1-2)[Gal(a1-3)]Gal(b1-4)[Fuc(a1-3)]GlcNAc
# Method in brief: as §1
# [8] = target: Fuc(a1-2)[GalNAc(a1-3)]Gal(b1-3)GalNAc(a1-3)[Fuc(a1-2)]Gal(b1-4)GlcNAc
# Method in brief: as §1
# [9] = target: Fuc(a1-2)[GalNAc(a1-3)]Gal(b1-3)GalNAc(b1-3)Gal(a1-4)Gal(b1-4)Glc
# Method in brief: as §1
# [10] = target: Fuc(a1-2)[GalNAc(a1-3)]Gal(b1-4)GlcNAc
# Method in brief: as §1
# [11] = target: Fuc(a1-3)[Gal(b1-4)]Glc6S
# Method in brief: as §1
# [12] = target: Fuc(a1-3)[Gal(b1-4)]GlcNAc(b1-3)Gal(b1-4)[Fuc(a1-3)]GlcNAc
# Method in brief: as §1
# [13] = target: Fuc(a1-3)[Gal(b1-4)]GlcNAc6S
# Method in brief: as §1
# Fuc(a1-4)GlcNAc = target: Fuc(a1-4)GlcNAc
# Method in brief: as §1
# Gal(b1-3)GlcNAc(b1-2)Man = target: Gal(b1-3)GlcNAc(b1-2)Man
# Method in brief: as §1
# [14] = target: Gal(b1-3)GlcNAc(b1-2)Man(a1-3)[Gal(b1-3)GlcNAc(b1-2)Man(a1-6)]Man(b1-4)GlcNAc(b1-4)GlcNAc
# Method in brief: as §1
# [15] = target: Gal(b1-3)GlcNAc(b1-3)Gal(b1-3)GlcNAc
# Method in brief: as §1
# Gal(b1-3)GlcNAc6S = target: Gal(b1-3)GlcNAc6S
# Method in brief: as §1
# [16] = target: Gal(b1-4)GalNAc(b1-3)[Fuc(a1-2)]Gal(b1-4)GlcNAc
# Method in brief: as §1
# [17] = target: Gal(b1-4)GlcNAc(a1-6)Gal(b1-4)GlcNAc
# Method in brief: as §1
# [18] = target: Gal(b1-4)GlcNAc(b1-2)Man(a1-3)[Gal(b1-4)GlcNAc(b1-2)Man(a1-6)]Man(b1-4)GlcNAc(b1-4)[Fuc(a1-6)]GlcNAc
# Method in brief: as §1
# [19] = target: Gal(b1-4)GlcNAc(b1-2)[Gal(b1-4)GlcNAc(b1-4)]Man(a1-3)[GlcNAc(b1-4)][Gal(b1-4)GlcNAc(b1-2)[Gal(b1-4)GlcNAc(b1-6)]Man(a1-6)]Man(b1-4)GlcNAc(b1-4)GlcNAc
# Method in brief: as §1
# [20] = target: Gal(b1-4)GlcNAc(b1-3)Gal(b1-3)GlcNAc
# Method in brief: as §1
# [21] = target: Gal(b1-4)GlcNAc(b1-3)Gal(b1-4)GlcNAc
# Method in brief: as §1
# Gal(b1-4)GlcNAc6P = target: Gal(b1-4)GlcNAc6P
# Method in brief: as §1
# [22] = target: GalNAc(b1-4)GlcNAc(b1-2)Man
# Method in brief: as §1
# GalNAc(b1-4)GlcNAc6S = target: GalNAc(b1-4)GlcNAc6S
# Method in brief: as §1
# GalNAc6S(b1-4)GlcNAc = target: GalNAc6S(b1-4)GlcNAc
# Method in brief: as §1
# Glc(b1-4)Glc = target: Glc(b1-4)Glc
# Method in brief: as §1
# Glc(b1-6)Glc = target: Glc(b1-6)Glc
# Method in brief: as §1
# [23] = target: GlcNAc(b1-2)Man(a1-3)[GlcNAc(b1-4)][GlcNAc(b1-2)Man(a1-6)]Man(b1-4)GlcNAc(b1-4)[Fuc(a1-6)]GlcNAc
# Method in brief: as §1
# [24] = target: GlcNAc(b1-2)[GlcNAc(b1-4)]Man(a1-3)[GlcNAc(b1-2)Man(a1-6)]Man(b1-4)GlcNAc(b1-4)GlcNAc
# Method in brief: as §1
# [25] = target: GlcNAc(b1-2)[GlcNAc(b1-4)]Man(a1-3)[GlcNAc(b1-4)][GlcNAc(b1-2)[GlcNAc(b1-6)]Man(a1-6)]Man(b1-4)GlcNAc(b1-4)[Fuc(a1-6)]GlcNAc
# Method in brief: as §1
# [26] = target: GlcNAc(b1-3)Gal(b1-4)GlcNAc(b1-3)[GlcNAc(b1-3)Gal(b1-4)GlcNAc(b1-3)]GalNAc
# Method in brief: as §1
# [27] = target: GlcNAc(b1-3)[GlcNAc(b1-6)]GalNAc
# Method in brief: as §1
# [28] = target: GlcNAc(b1-6)Gal(b1-4)GlcNAc
# Method in brief: as §1
# GlcNAc(b1-6)GalNAc = target: GlcNAc(b1-6)GalNAc
# Method in brief: as §1
# [29] = target: Man(a1-2)Man(a1-6)[Man(a1-3)]Man(a1-6)[Man(a1-2)Man(a1-2)Man(a1-3)]Man
# Method in brief: as §1
# Man(a1-6)Man = target: Man(a1-6)Man
# Method in brief: as §1
# MurNAc(b1-4)GlcNAc = target: MurNAc(b1-4)GlcNAc
# Method in brief: as §1
# [30] = target: Neu5Ac(a2-3)Gal(b1-3)[GlcNAc(b1-6)]GalNAc
# Method in brief: as §1
# [31] = target: Neu5Ac(a2-3)Gal(b1-4)GlcNAc(b1-2)Man(a1-3)[Neu5Ac(a2-3)Gal(b1-4)GlcNAc(b1-2)Man(a1-6)]Man(b1-4)GlcNAc(b1-4)GlcNAc
# Method in brief: as §1
# [32] = target: Neu5Ac(a2-3)Gal(b1-4)GlcNAc(b1-2)Man(a1-3)[Neu5Ac(a2-3)Gal(b1-4)GlcNAc(b1-2)Man(a1-6)]Man(b1-4)GlcNAc(b1-4)[Fuc(a1-6)]GlcNAc
# Method in brief: as §1
# [33] = target: Neu5Ac(a2-3)Gal(b1-4)GlcNAc(b1-2)Man(a1-3)[Neu5Ac(a2-6)Gal(b1-4)GlcNAc(b1-2)Man(a1-6)]Man(b1-4)GlcNAc(b1-4)GlcNAc
# Method in brief: as §1
# [34] = target: Neu5Ac(a2-3)Gal(b1-4)[Fuc(a1-3)]GlcNAc(b1-6)[Neu5Ac(a2-3)Gal(b1-3)]GalNAc
# Method in brief: as §1
# [35] = target: Neu5Ac(a2-3)Gal6S(b1-4)GlcNAc
# Method in brief: as §1
# [36] = target: Neu5Ac(a2-3)Gal6S(b1-4)[Fuc(a1-3)]GlcNAc
# Method in brief: as §1
# [37] = target: Neu5Ac(a2-6)Gal(b1-4)GlcNAc(b1-2)Man(a1-3)[Neu5Ac(a2-3)Gal(b1-4)GlcNAc(b1-2)Man(a1-6)]Man(b1-4)GlcNAc(b1-4)GlcNAc
# Method in brief: as §1
# [38] = target: Neu5Ac(a2-6)Gal(b1-4)GlcNAc(b1-3)Gal(b1-4)GlcNAc(b1-6)[Gal(b1-3)]GalNAc
# Method in brief: as §1
# Neu5Ac(b2-6)GalNAc = target: Neu5Ac(b2-6)GalNAc
# Method in brief: as §1
# Neu5Gc(a2-3)Gal(b1-4)Glc = target: Neu5Gc(a2-3)Gal(b1-4)Glc
# Method in brief: as §1
binder,measurement,setting,value
B1,glycan array binding signal (z-score),[1],2.08
same,glycan array binding signal (z-score),[2],4.21
same,glycan array binding signal (z-score),Fuc(a1-2)Gal(b1-4)Glc6S,-0.06
same,glycan array binding signal (z-score),[3],2.87
same,glycan array binding signal (z-score),[4],1.9
same,glycan array binding signal (z-score),[5],0.338
same,glycan array binding signal (z-score),[6],-0.318
same,glycan array binding signal (z-score),[7],0.273
same,glycan array binding signal (z-score),[8],14.3
same,glycan array binding signal (z-score),[9],5.64
same,glycan array binding signal (z-score),[10],-0.327
same,glycan array binding signal (z-score),[11],0.898
same,glycan array binding signal (z-score),[12],0.272
same,glycan array binding signal (z-score),[13],1.94
same,glycan array binding signal (z-score),Fuc(a1-4)GlcNAc,-0.036
same,glycan array binding signal (z-score),Gal(b1-3)GlcNAc(b1-2)Man,2.77
same,glycan array binding signal (z-score),[14],-0.376
same,glycan array binding signal (z-score),[15],-0.31
same,glycan array binding signal (z-score),Gal(b1-3)GlcNAc6S,-0.259
same,glycan array binding signal (z-score),[16],5.04
same,glycan array binding signal (z-score),[17],0.281
same,glycan array binding signal (z-score),[18],-0.333
same,glycan array binding signal (z-score),[19],0.024
same,glycan array binding signal (z-score),[20],-0.238
same,glycan array binding signal (z-score),[21],-0.271
same,glycan array binding signal (z-score),Gal(b1-4)GlcNAc6P,-0.455
same,glycan array binding signal (z-score),[22],-0.412
same,glycan array binding signal (z-score),GalNAc(b1-4)GlcNAc6S,-0.421
same,glycan array binding signal (z-score),GalNAc6S(b1-4)GlcNAc,2.78
same,glycan array binding signal (z-score),Glc(b1-4)Glc,2.25
same,glycan array binding signal (z-score),Glc(b1-6)Glc,-0.327
same,glycan array binding signal (z-score),[23],-0.607
same,glycan array binding signal (z-score),[24],-0.083
same,glycan array binding signal (z-score),[25],-0.482
same,glycan array binding signal (z-score),[26],0.26
same,glycan array binding signal (z-score),[27],-0.468
same,glycan array binding signal (z-score),[28],-0.453
same,glycan array binding signal (z-score),GlcNAc(b1-6)GalNAc,-0.174
same,glycan array binding signal (z-score),[29],0.102
same,glycan array binding signal (z-score),Man(a1-6)Man,-0.69
same,glycan array binding signal (z-score),MurNAc(b1-4)GlcNAc,-0.3
same,glycan array binding signal (z-score),[30],-0.268
same,glycan array binding signal (z-score),[31],-0.603
same,glycan array binding signal (z-score),[32],0.28
same,glycan array binding signal (z-score),[33],-0.452
same,glycan array binding signal (z-score),[34],0.026
same,glycan array binding signal (z-score),[35],-0.642
same,glycan array binding signal (z-score),[36],-0.633
same,glycan array binding signal (z-score),[37],-0.473
same,glycan array binding signal (z-score),[38],-0.533
same,glycan array binding signal (z-score),Neu5Ac(b2-6)GalNAc,-0.414
same,glycan array binding signal (z-score),Neu5Gc(a2-3)Gal(b1-4)Glc,-0.297
